The list is not random: actives were taken first. Their share in the collection is about 15%.
ELG1 DNA repair = blocks ELG1-dependent DNA repair in HEK293T cells | Potency, µM (series often up to 46.1 µM), without a hit: at the top dose activity change, negative = inhibition, usual class: inhibitors | hit rate 2.3% among 330,000 | AID 504467 | HEK293T ELG1-luciferase reporter, luminescence, 16 h; DNA damage induced by 5-fluorouridine; also: nearly all actives have a fitted effect of over 55% in size
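In this reporter screen, reduction of luminescence relative to DMSO vehicle indicated activity. Compounds and 5-fluorouridine were added together to 2,000 cells per well, incubated for 16 hr at 37 °C, then developed with ONE-Glo.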
DT40 TDP1 no CPT = qHTS for Inhibitors of human tyrosyl-DNA phosphodiesterase 1 (TDP1): qHTS in cells in absence of CPT | DT40 Tdp1-/- hTDP1 cells, no CPT, ATP luminescence, 48 h | Potency, µM (top dose mostly 46.2 µM), for inactives: at the highest dose activity change, negative = growth inhibition, most hits filed as inhibitors | hit rate 15% among 420,000 | AID 686978, 2013; also: nearly all actives have a fitted effect of over 55% in size
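A cellular qHTS used chicken DT40 cells lacking endogenous Tdp1 but carrying stably transfected human TDP1. Compounds were applied without camptothecin, and cell growth kinetics were judged by ATP-dependent luminescence after ≥48 hr.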
12-LOX inh = blocks human arachidonate 12S-lipoxygenase; purified 12hLO, xylenol orange hydroperoxide absorbance; P18054; Potency, µM (titrated, usually from 108 µM), inactives show at the top dose activity change, negative = inhibition, usual class: inhibitors; hit rate 1.1% among 580,000
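Hydroperoxide product was detected by ferrous iron/xylenol orange as the 573 to 405 nm absorbance ratio. Arachidonic acid at 40 uM (final) was turned over for 30 min at room temperature by 150 nM human 12hLO, pH 7.0 Hepes buffer, after 15 min compound preincubation.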
RORg inh = blocks mouse ROR gamma transcriptional activity; P51450; Drosophila S2 Gal4-RORgamma UAS-luciferase reporter, 20 h; Potency, µM (doses to about 53.6 µM), without a hit: at the highest dose activity change, negative = inhibition, hits mostly inhibitors; hit rate 5.4% among 310,000; AID 2551; also: nearly all actives have a fitted effect of over 60% in size
Target sequence (P51450 whole entry, looked up, the tested form may be a part): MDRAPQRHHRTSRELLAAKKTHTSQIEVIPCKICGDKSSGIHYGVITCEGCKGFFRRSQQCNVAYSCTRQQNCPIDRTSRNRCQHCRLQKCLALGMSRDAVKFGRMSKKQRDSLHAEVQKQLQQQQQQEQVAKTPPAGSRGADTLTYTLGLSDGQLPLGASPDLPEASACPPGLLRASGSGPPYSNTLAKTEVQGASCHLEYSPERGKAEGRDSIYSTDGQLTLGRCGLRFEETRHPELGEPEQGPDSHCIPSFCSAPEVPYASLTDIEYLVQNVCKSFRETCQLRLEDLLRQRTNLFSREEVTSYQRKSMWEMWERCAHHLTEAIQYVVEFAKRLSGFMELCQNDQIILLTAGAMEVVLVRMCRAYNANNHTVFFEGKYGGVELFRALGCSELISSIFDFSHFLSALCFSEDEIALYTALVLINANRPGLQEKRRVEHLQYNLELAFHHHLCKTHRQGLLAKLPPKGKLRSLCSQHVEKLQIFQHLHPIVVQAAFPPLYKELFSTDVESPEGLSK
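Compounds are pin-transferred onto Drosophila Schneider cells expressing a copper-inducible Gal4–ROR gamma transactivation domain fusion. After 1 hr, copper sulfate is added to 700 uM final; luciferase is read 20 hr later.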
TDP1 cell CPT = DT40-hTDP1 cell growth loss with CPT; Potency, µM (highest dose often 46.2 µM), for the others: at the highest dose activity change, negative = growth inhibition, most hits filed as inhibitors; hit rate 12% among 420,000; AID 686979; chicken DT40 Tdp1-/-;hTDP1 cells + 20 nM CPT, ATP luminescence, 48 h; also: nearly all actives have a fitted effect of over 55% in size
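Cell growth measured by CellTiter-Glo luminescence after a minimum 48 h, 37 C compound exposure with 20 nM CPT in Tdp1-knockout DT40 cells stably expressing hTDP1, seeded 400/well; qHTS titration format.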
VP16 counter = counter-screen for ROR gamma inhibitors: Gal4-VP16 reporter. Drosophila S2 Gal4-VP16 UAS-luciferase, luminescence, 20 h. Potency, µM (top dose mostly 53.6 µM), inactives show at the highest dose activity, negative = inhibition, usual class: inhibitors. hit rate 3.5% among 310,000;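 also: Gal4-VP16 expression switched on by copper sulfate through the metallothionein promoter; nearly all actives have a fitted effect of over 50% in size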
* hit, by the source's call; ? = inconclusive; . = no result given; [ ] = another dose, or the depositor's remark. Calls follow the shape of the dose curve; as a rule, active = well fitted curve in the direction sought with a large enough effect; inconclusive = small, poorly fitted or top-dose-only effect, or another doubt; inactive = no such curve, though single readings can be large; an effect the other way counts as inactive or inconclusive. % is scaled to controls: 0 for no effect and ±100 for the full control effect; potency is read from the fitted curve at half-maximal effect.

SMILES	ELG1 DNA repair	DT40 TDP1 no CPT	12-LOX inh	RORg inh	TDP1 cell CPT	VP16 counter
CC(C)ON(C(C(=O)NO)C(C)C)S(=O)(=O)c1ccc(-c2ccccc2)cc1 (centres undefined)	.	.	?	10µM*	.	?
CCCCn1nnnc1CSc1nnc(-c2cccnc2)n1-c1ccc(C)cc1C	.	.	-14%	.	.	.
O=C(/C=C/c1c(F)cccc1Cl)c1ccc(O)cc1	18%	23µM*	?	?	?	3%
COc1cccc(NC2=Nc3cccc4cccc2c34)c1	?	?	-19%	?	-29%	?
Cc1cc(C)cc(NC(=O)CSc2nncn3c2cc2occc23)c1	.	?	-11%	.	-25%	.
CCOc1ccc(CN(C)C(=O)NNC(=O)c2ccc(C)cc2)cc1OC	-1%	-10%	-7%	3%	1%	3%
CC(=O)c1c(C)[nH]c(C(=O)OCc2cccc(Cl)c2)c1C	-16%	?	7%	?	?	19%
COc1ccccc1NC(=O)c1nnn(Cc2ccccc2)c1NC(=O)C(F)(F)F	11%	29µM*	-6%	36%	?	2%
CC(C)c1ccc2[nH]c3c(c2c1)[C@@H]1CCN2C(=O)CCC[C@H](C3)[C@H]12	?	15µM*	-10%	?	18µM*	4%
COc1ccc(C(=O)Nc2ccnn2C2CCN(C(C)=O)CC2)cc1	.	.	56%	.	.	.
Cc1cccc(Cn2cc(C(=O)Nc3cc(F)ccc3F)ccc2=O)c1	.	16µM*	0%	.	?	.
O=C(CSc1nnc(COc2ccc(Br)cc2)o1)N1CCOCC1	?	18µM*	-9%	18%	-33%	-5%
COc1ccc(NS(=O)(=O)c2ccc(-c3n[nH]c(=S)n3Cc3ccccc3)cc2)cc1	1%	-8%	?	-41%	-18%	-1%
C=CCn1cc2c3c(cccc31)[C@H](CC(C)C)N[C@H](C(=O)N1CCN(C)CC1)C2	.	.	94%[176 µM]	.	.	.
COCCCN(C(=S)Nc1ccc(OC)cc1)C(C)c1ccncc1 (centres undefined)	-4%	-22%	9%	-11%	12%	-2%
O=S(=O)(NCc1cccnc1)c1ccc2ccccc2c1	0%	21µM*	17%	?	?	-4%
Cc1cnc(C)c(-c2cccc3c2OC(CNC(=O)/C=C/c2ccc(F)c(F)c2)C3)n1 (centres undefined)	.	?	24%	.	?	.
CC1(C(=O)NS(=O)(=O)C2CC2)CCCN(C(=O)Cc2ccc3ccccc3c2)C1 (centres undefined)	.	10µM*	9%	.	9.2µM*	.
Cc1ccc2nc(SCC(=O)Nc3cc(C(F)(F)F)ccc3N3CCOCC3)[nH]c2c1	-16%	0.82µM*	-5%	16%	0.82µM*	-20%
COC(c1ccccc1)c1c(-c2ccccc2)nn(C)c1Cl (centres undefined)	1%	?	0%	39%	1.5µM*	18%
O=C(CCCCl)NC(=S)Nc1ccc(CN2CCOCC2)cc1	18%	?	0%	-22%	3%	3%
CN(Cc1cccnc1)c1nc2c(c(=O)[nH]1)CCN(Cc1cccc(F)c1F)CC2	.	.	45%	.	.	.
CCNC(=S)N(Cc1cccs1)Cc1cc2cc(OCC)ccc2[nH]c1=O	?	16µM*	-19%	?	?	-6%
Cc1ccc(Cn2nc3n(c2=O)-c2cc(Cl)ccc2OC3)cc1	.	-19%	-18%	.	-12%	.
Fc1ccc(-c2ccnc(=S)[nH]2)cc1	?	?	?	3.5µM*	21µM*	2.8µM*
SMILES	ELG1 DNA repair	DT40 TDP1 no CPT	12-LOX inh	RORg inh	TDP1 cell CPT	VP16 counter
CC(C)(C)OC(=O)N1CCC(c2c(C(=O)NCCN3CCCC3)cnn2-c2ccc(Cl)cc2)CC1	.	23µM*	-13%	.	?	.
O=C(Nc1cccc(O)c1)c1noc2c1CCCCC2	?	-23%	1%	11µM*	-26%	3.5µM*
CCOc1cc(C2NN=C(c3ccc(C)cc3)S2)ccc1O (centres undefined)	?	5.2µM*	?	1.1µM*	6.5µM*	14µM*
Cc1ccc(-c2cc(C(=O)NC(C)C)c3ccccc3n2)c(C)c1	.	.	-2%	.	.	.
COC(=O)[C@@]1(Cc2ccc(F)cc2)[C@H]2c3cc(C(=O)N4CCCC4)n(Cc4ccc(C)c(F)c4F)c3C[C@H]2CN1C(=O)c1ccccc1	.	23µM*	-23%	19%	?	9%
Cc1ccccc1-n1nnnc1C1(NCc2ccccc2)CCCC1	.	.	-8%	.	.	.
Cc1noc([C@@H]2CN(Cc3c(C)n[nH]c3C)C[C@H]2CO)n1	.	.	10%	.	.	.
CCC(C(=O)Nc1nc2ccccc2s1)n1cnc2c1c(=O)n(C)c(=O)n2C (centres undefined)	.	.	5%	.	.	.
CCC(C)NC(=O)CC1Sc2ncccc2N(CC(C)C)C1=O (centres undefined)	.	.	-3%	.	.	.
CCN1C(=NCc2cc(OC)c(OC)c(OC)c2)N[C@@H](c2ccccc2)C(C(=O)OC)=C1C	?	-16%	.	-15%	?	0%
CCOC(=O)CSCc1nc(-c2ccc(Cl)cc2)oc1C	24%	-2%	-24%	10µM*	-16%	?
COc1ccc(CCNC(=S)NC(=O)c2ccccc2)cc1C	13µM*	?	6%	10µM*	?	?
Cc1cnc(CNc2ncncc2-c2ccccc2C(F)(F)F)cn1	.	-28%	22µM*	2%	?	-5%
O=C(O)C(c1cccc2c1OCC2)N1CCCN(c2ncccn2)CC1 (centres undefined)	.	.	91%	.	.	.
COc1cc(C2OCC3C(c4ccc(OC5OC(CO)C(O)C(O)C5O)c(OC)c4)OCC23)ccc1O (centres undefined)	8%	-2%	5µM*	2%	1%	-5%
CCCN1C(=O)/C(=C/c2ccc(C)o2)SC1=Nc1ccc(OC)cc1	?	8.2µM*	13µM*	12%	9.2µM*	6%
O=C1N[C@@H]2CCN(C(=O)C3CCCCC3)[C@@H]2C(=O)N1c1ccc(Oc2ccccc2)cc1	.	.	-14%[176 µM]	.	.	.
C=CCNC(=O)N(C)Cc1ccc(C(N)=O)cc1	.	.	17%	.	.	.
O=C1NC(NS(=O)(=O)c2ccccc2)(C(F)(F)F)C(=O)N1CCc1ccccc1 (centres undefined)	2%	?	?	15%	6%	-1%
CCOC(=O)C1=C(O)/C(=C\c2ccc(O)c(OCC)c2)N=C1C	16%	-22%	-11%	14%	-7%	14%
Oc1ccc(C2C(c3ccccc3)=NN=C(c3ccccc3F)N2O)c(O)c1 (centres undefined)	-1%	-10%	-27%	29%	5%	1%
O=[N+]([O-])c1ccc(O)c(C=Nc2ccc3nc(-c4ccccc4)[nH]c3c2)c1	?	-23%	14%	-43%	-8%	-5%
O=C(COc1ccc(Cl)cc1)N1CCN(C(=O)c2cccs2)CC1	13%	-27%	2%	7.1µM*	-16%	18µM*
